Records with an inconclusive call do not appear. Calls of active or inactive are those of the source. How the source made its calls, unless noted: active means hit-call score of the fitted dose curve at least 0.9, where 1 is the maximum; inactive means score below 0.9.
Experiments:
[1] = CCTE_Harrill_HTTr_Viability_MCF7: CCTE's 6-hour Cell Viability Assessment for the High-Throughput Transcriptomics (HTTr) Platform, in MCF-7 cells cultured in DMEM + 10% fetal bovine serum, Harrill Lab (AID 2284010)
Summary of the method: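 Viability measured through PI dye exclusion by high-content imaging at 6 h post-dosing.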

[2] = CCTE_Harrill_HTTr_Apoptosis_MCF7: CCTE's 6-hour Apoptosis Assessment for the High-Throughput Transcriptomics (HTTr) Platform, in MCF-7 cells cultured in DMEM + 10% fetal bovine serum, Harrill Lab (AID 2284011)
Summary of the method: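 Cells are dosed with test chemicals at eight concentrations and imaged 6 hours later for caspase-3/7 activity using a green fluorogenic detection reagent. Activity is fitted in both directions against DMSO controls.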

[3] = CCTE_Harrill_HTTr_CellCount_MCF7: CCTE's Cell Proliferation Assessment for the High-Throughput Transcriptomics (HTTr) Platform, Harrill Lab (AID 2284012; active means hit-call score of the fitted dose curve at least 0.9, where 1 is the maximum;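 further: count of Hoechst-stained nuclei per well by high-content imaging in MCF-7 cells; cells exposed to compound for six hours; intended direction is loss of nuclei count meaning fewer cells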)
Summary of the method: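 Nuclei counting (Hoechst, high content imaging) in MCF-7 after a 6 h treatment at eight concentrations. Activity fitted bidirectionally, DMSO as negative control.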

[4] = CCTE_Shafer_MEA_acute_burst_duration_mean: CCTE's Neural Acute Assay for Mean Burst Duration, Shafer Lab (AID 2284014);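 further: hits are decreases in mean burst duration relative to DMSO controls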
Summary of the method: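 Read-out is the per-well percent change in mean burst duration (first to last spike within a single-electrode burst) between 40-min recordings before and after compound. Cultures were primary rat cortical neurons on MEAs, dosed at 0.03-40 uM on DIV 13 or 15.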

[5] = CCTE_Shafer_MEA_acute_per_burst_spike_number_mean: CCTE's Neural Acute Assay for Average Number of Spikes Per Burst, Shafer Lab (AID 2284015);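 further: hits are decreases in mean spikes per burst versus baseline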
Summary of the method: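 Read-out: percent change in mean spikes per burst, each well's post-exposure 40-min recording versus its own 40-min baseline. Rat cortical cultures, DIV 13 or 15, compounds 0.03-40 uM; DMSO is negative control, loss-of-signal fitting.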

[6] = CCTE_Shafer_MEA_acute_burst_percentage_mean: CCTE's Neural Acute Assay for Percentage of Spikes in a Burst, Shafer Lab (AID 2284017);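 on AC50: curve fitted for loss of signal so potency reflects decreased burst percentage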
Summary of the method: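 Rat cortical cultures, DIV 13/15, 37 C. Spikes detected at 8x rms noise (300-5000 Hz band-pass). Burst spikes/total spikes averaged across electrodes per well; % change post- vs pre-treatment (40 min each), loss-of-signal fit vs DMSO.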

[7] = CCTE_Shafer_MEA_acute_burst_percentage_std: CCTE's Neural Acute Assay for Standard Deviation of Burst Percentage, Shafer Lab (AID 2284018);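 further: fitted in the negative direction so actives lower burst percentage SD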
Summary of the method: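 Value is percent change from baseline in the across-electrode SD of spikes-in-bursts percentage, wells with >/= 10 active electrodes. Acute 40-min exposure to 0.03-40 uM on DIV 13 or 15 rat cortical cultures, recorded at 37 C after 40-min baseline.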

[8] = CCTE_Shafer_MEA_acute_per_network_burst_spike_number_mean: CCTE's Neural Acute Assay for Average Number of Spikes in a Network Burst, Shafer Lab (AID 2284019);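 on AC50: curve fitted for loss of signal so actives reduce spikes per network burst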
Summary of the method: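 Read-out is mean spike count per network burst, taken as percent change between a 40-min pre-exposure and a 40-min post-exposure recording per well. Rat primary cortical neurons on MEAs at 37 C, DIV 13 or 15; compounds at 0.03-40 uM.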

[9] = CCTE_Shafer_MEA_acute_per_network_burst_spike_number_std: CCTE's Neural Acute Assay for Standard Deviation of Number of Spikes in a Network Burst, Shafer Lab (AID 2284020);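 further: fitted for decrease in spike-number SD versus DMSO so actives lower it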
Summary of the method: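 Spontaneous network activity of primary rat cortical neurons is recorded extracellularly before and after a 40-min compound exposure (0.03-40 uM) at 37 C. The endpoint is the well's percent change in burst spike-number SD.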

[10] = CCTE_Shafer_MEA_acute_per_network_burst_electrodes_number_mean: CCTE's Neural Acute Assay for Mean Number of Electrodes in a Network Burst, Shafer Lab (AID 2284021);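 further: curves fitted for decreases only so hits reduce electrodes per burst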
Summary of the method: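 Cultures of rat cortex neurons were exposed on DIV 13 or 15 to compounds at 0.03-40 uM in at least three wells each. Activity over 40 min before and 40 min after exposure at 37 C gave the percent change in electrodes per network burst.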

For `COc1cc(C(=O)NC2CCN(C)CC2)ccc1Nc1ncc2c(n1)N(C1CCCC1)CC(F)(F)C(=O)N2C`, the outcome [1] was “inactive”, the outcome [2] was “inactive” and the outcome [3] was “inactive”. The AC50 [4] was 1.85 µM (active), the AC50 [5] was 29.9 µM (active) and the AC50 [6] was 15 µM (active). The outcome [7] was “inactive”, the AC50 [8] was 3.69 µM (active) and the AC50 [9] was 15.2 µM (active). The AC50 [10] was 5.23 µM (active).

For `CCCC(=O)OCCC(C)C`, the outcome [1] was “inactive”, the outcome [2] was “inactive” and the outcome [3] was “inactive”.

With `CCCCCCCCCCCCO` the outcome [1] was “inactive”, the outcome [2] was “inactive” and the outcome [4] was “inactive”. The AC50 [5] was 20 µM (active), the AC50 [6] was 25.5 µM (active) and the outcome [7] was “inactive”. The outcome [8] was “inactive”, the AC50 [9] was 26.7 µM (active) and the outcome [10] was “inactive”.

In the case of `O=C(O)c1ccccc1-n1cc(C(=O)O)c(=O)c2cc(Nc3c(F)cc(F)cc3Cl)c(Cl)cc21`, the outcome [1] is reported as “inactive”, the outcome [2] is reported as “inactive” and the outcome [3] is reported as “inactive”. For the same molecule, the outcome [4] was “inactive”, the AC50 [5] was 20 µM (active) and the outcome [6] was “inactive”. The outcome [7] was “inactive”, the outcome [8] was “inactive” and the outcome [9] was “inactive”. For the same molecule, the outcome [10] was “inactive”.

For `COc1cccc([C@H](O)C2CCN(CCc3ccc(F)cc3)CC2)c1OC`, the outcome [1] was “inactive”, the outcome [2] was “inactive” and the outcome [4] was “inactive”. The outcome [5] was “inactive”, the outcome [6] was “inactive” and the outcome [7] was “inactive”. For the same molecule, the outcome [8] was “inactive”, the AC50 [9] was 6.88 µM (active) and the outcome [10] was “inactive”.

With `OC12N=C(c3ccccc3)SC1Cc1cc(Cl)ccc12` (stereo not given) the outcome [1] was “inactive”, the outcome [2] was “inactive” and the outcome [3] was “inactive”. The AC50 [4] was 20 µM (active), the outcome [5] was “inactive” and the AC50 [6] was 32.6 µM (active). For the same molecule, the AC50 [7] was 30.7 µM (active), the outcome [8] was “inactive” and the outcome [9] was “inactive”. For the same molecule, the AC50 [10] was 32.5 µM (active).

For `CN(C)C(=O)C1(N2CCCCC2)CCN(CC[C@@]2(c3ccc(Cl)c(Cl)c3)CN(C(=O)c3ccccc3)CCO2)CC1`, the outcome [1] was “inactive”, the outcome [2] was “inactive” and the outcome [3] was “inactive”. For the same molecule, the AC50 [4] was 1.81 µM (active), the AC50 [5] was 2.5 µM (active) and the AC50 [6] was 19.4 µM (active). The outcome [7] was “inactive”, the AC50 [8] was 2.5 µM (active) and the AC50 [9] was 20.4 µM (active). The AC50 [10] was 22.4 µM (active).

For `O=CCCCC=O`, the outcome [1] was “inactive”, the outcome [2] was “inactive” and the outcome [3] was “inactive”.

In the case of `CCOC(=O)O[C@H](C)OC(=O)c1ccc2c(c1)cc(C(=O)NC1CCN(C(C)C)CC1)n2Cc1cc(-c2ccc(Cl)s2)on1`, the AC50 [1] is reported as 76.7 µM (active), the AC50 [2] is reported as 72.2 µM (active) and the outcome [3] is reported as “inactive”.

With `CCCCCCCCOC(=O)c1cc(O)c(O)c(O)c1` the outcome [1] was “inactive”, the outcome [2] was “inactive” and the outcome [3] was “inactive”. The outcome [4] was “inactive”, the outcome [5] was “inactive” and the AC50 [6] was 5.8 µM (active). The AC50 [7] was 7.82 µM (active), the outcome [8] was “inactive” and the AC50 [9] was 7.51 µM (active). For the same molecule, the AC50 [10] was 8.24 µM (active).

With `CCN(CC)C(=O)c1cc(S(=O)(=O)Cc2ccccc2)c(N2CCC(c3ccccc3)CC2)cc1N(CC)CCN(C)C` the outcome [1] was “inactive”, the outcome [2] was “inactive” and the outcome [3] was “inactive”. For the same molecule, the AC50 [4] was 0.553 µM (active), the AC50 [5] was 1.54 µM (active) and the AC50 [6] was 13 µM (active). For the same molecule, the outcome [7] was “inactive”, the AC50 [8] was 1.57 µM (active) and the outcome [9] was “inactive”. The outcome [10] was “inactive”.

With `CCN(Cc1cccc(S(=O)(=O)O)c1)c1ccc(C(=C2C=CC(=[N+](CC)Cc3cccc(S(=O)(=O)O)c3)C=C2)c2ccccc2S(=O)(=O)[O-])cc1` the outcome [1] was “inactive”, the outcome [2] was “inactive” and the outcome [3] was “inactive”. The outcome [4] was “inactive”, the outcome [5] was “inactive” and the outcome [6] was “inactive”. For the same molecule, the outcome [7] was “inactive”, the outcome [8] was “inactive” and the outcome [9] was “inactive”. For the same molecule, the outcome [10] was “inactive”.

In the case of `CC(C)(c1cc(Br)c(O)c(Br)c1)c1cc(Br)c(O)c(Br)c1`, the outcome [1] is reported as “inactive”, the outcome [2] is reported as “inactive” and the outcome [4] is reported as “inactive”. The outcome [5] was “inactive”, the AC50 [6] was 19.1 µM (active) and the outcome [7] was “inactive”. The outcome [8] was “inactive”, the outcome [9] was “inactive” and the outcome [10] was “inactive”.

For `CN(C)c1ccc(C(=C2C=CC(=[N+](C)C)C=C2)c2ccc(N(C)C)cc2)cc1`, the AC50 [1] was 14.4 µM (active), the outcome [2] was “inactive” and the outcome [3] was “inactive”. For the same molecule, the outcome [4] was “inactive”, the outcome [5] was “inactive” and the AC50 [6] was 2.07 µM (active). For the same molecule, the AC50 [7] was 2.72 µM (active), the outcome [8] was “inactive” and the AC50 [9] was 2.78 µM (active). For the same molecule, the outcome [10] was “inactive”.

In the case of `O=c1[nH]sc2ccccc12`, the outcome [1] is reported as “inactive”, the outcome [2] is reported as “inactive” and the outcome [3] is reported as “inactive”. For the same molecule, the outcome [4] was “inactive”, the outcome [5] was “inactive” and the AC50 [6] was 20 µM (active). The outcome [7] was “inactive”, the outcome [8] was “inactive” and the outcome [9] was “inactive”. For the same molecule, the outcome [10] was “inactive”.

For `CO[C@H]1/C=C/O[C@@]2(C)Oc3c(C)c(O)c4c(O)c(c(/C=N/N5CCN(C)CC5)c(O)c4c3C2=O)NC(=O)/C(C)=C\C=C\[C@H](C)[C@H](O)[C@@H](C)[C@@H](O)[C@@H](C)[C@H](OC(C)=O)[C@@H]1C`, the outcome [1] was “inactive”, the outcome [2] was “inactive” and the outcome [4] was “inactive”. The AC50 [5] was 12.5 µM (active), the outcome [6] was “inactive” and the outcome [7] was “inactive”. For the same molecule, the AC50 [8] was 12.5 µM (active), the outcome [9] was “inactive” and the outcome [10] was “inactive”.

In the case of `CCCCCCCC[Si](OCC)(OCC)OCC`, the outcome [1] is reported as “inactive”, the outcome [2] is reported as “inactive” and the outcome [3] is reported as “inactive”.

For `CC1=CC(=O)/C(=C(/C)O)C(=O)O1`, the outcome [4] was “inactive”, the outcome [5] was “inactive” and the outcome [6] was “inactive”. For the same molecule, the outcome [7] was “inactive”, the outcome [8] was “inactive” and the outcome [9] was “inactive”. For the same molecule, the outcome [10] was “inactive”.

In the case of `O=C1O[C@H]([C@@H](O)CO)C(O)=C1O`, the outcome [1] is reported as “inactive”, the outcome [2] is reported as “inactive” and the outcome [3] is reported as “inactive”. The outcome [4] was “inactive”, the outcome [5] was “inactive” and the outcome [6] was “inactive”. The outcome [7] was “inactive”, the outcome [8] was “inactive” and the outcome [9] was “inactive”. For the same molecule, the outcome [10] was “inactive”.
